Experimental data: PubChem BioAssay (NCI)
The panel holds about 79,000 compounds, 15% with a hit somewhere; the sample as a whole holds those more often. Rule as the data show it: active = growth inhibition above about 70%; inactive = the rest.

Legend:
[1] = NCI Yeast Anticancer Drug Screen. Data for the rad50 strain (AID 155);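 also: 0% = growth of vehicle-only cultures of the same strain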; details: S. cerevisiae rad50 strain growth inhibition; at 50.0 µM; hits give high values
In short: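 Cells are treated with compound, grown, and their growth is then scored against vehicle-only cultures of the same repair-deficient yeast strain.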

[2] = NCI Yeast Anticancer Drug Screen. Data for the mec2-1 strain (AID 157); details: S. cerevisiae mec2-1 strain, at 50.0 µM, hits give high values
In short: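 Mutant yeast (mec2-1) grown with compound; growth inhibition relative to vehicle control reported.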

[3] = NCI Yeast Anticancer Drug Screen. Data for the sgs1 mgt1 strain (AID 161);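 also: 0% = growth of cultures given vehicle only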; details: S. cerevisiae sgs1 mgt1 strain, at 50.0 µM, hits give high values
In short: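 This yeast growth screen uses a strain with defined DNA-repair lesions; compound-treated growth is compared with vehicle-treated growth.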

[4] = NCI Yeast Anticancer Drug Screen. Data for the cln2 rad14 strain (AID 165);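 also: 0% = growth equal to vehicle treated cultures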; details: S. cerevisiae cln2 rad14 strain, at 50.0 µM, hits give high values
In short: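 Readout is yeast growth inhibition versus vehicle-treated controls, using a strain with cln2 and rad14 alterations exposed to compound.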

[5] = NCI Yeast Anticancer Drug Screen. Data for the bub3 strain (AID 167); details: S. cerevisiae bub3 mutant strain, at 50.0 µM, hits give high values
In short: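 Part of a panel of yeast mutants defective in DNA damage repair or cell cycle regulation. Each strain is grown with compound, and inhibition is calculated relative to solvent-treated cultures.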

[6] = NCI Yeast Anticancer Drug Screen. Data for the mlh1 rad18 strain (AID 175); details: S. cerevisiae mlh1 rad18 strain growth inhibition; at 50.0 µM; hits give high values
In short: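 Genetically defined yeast (DNA repair-deficient) exposed to compounds; growth inhibition determined relative to vehicle.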

Measured: growth inhibition

O=C(O)c1ccc(N=NC2Sc3nc4ccccc4n3C2=O)cc1 (stereo not drawn)
inactive: [1] 16.7% | [2] -13.8% | [3] 15.7% | [4] -8.9% | [5] 11.2% | [6] 44.2%

CS(=O)(=O)NCC1OC(n2cnc3c(N)ncnc32)C(O)C1O (stereo not drawn)
inactive: [1] 12.2% | [2] -9.3% | [3] 19% | [4] -5.95% | [5] 30.5% | [6] 1.8%

CC(=O)c1ccc[cH-]1.[Fe+2].c1cc[cH-]c1
inactive: [1] 13.5% | [2] 9.75% | [3] 12.9% | [4] 4.25% | [5] 23.2% | [6] 11.3%

CN1CCN(C(=S)N(C(=O)c2ccc(Cl)cc2)c2ccccc2)CC1
inactive: [1] -49.2% | [2] -36.5% | [3] -20.6% | [4] -6.8% | [5] 4.65% | [6] -7.25%

O=C(Oc1ccccc1OC(=O)c1ccc(Cl)cc1)c1ccc(Cl)cc1
inactive: [1] 3.15% | [2] 6.4% | [3] 12.7% | [4] 6.7% | [5] -2.65% | [6] 8.6%

COc1ccc(CC2c3cc(OC)c(OC)cc3CCN2C(=O)c2ccccc2)cc1OC (stereo not drawn)
inactive: [1] 10% | [2] -18.9% | [3] 9.5% | [4] 16.3% | [5] 10.7% | [6] 1.45%

Clc1ccc(-c2ncc(-c3ccccc3)o2)c(Cl)c1
inactive: [1] 9.35% | [2] -3.4% | [3] 5.65% | [4] -39.9% | [5] 9.2% | [6] 23.2%

NC(N)=NC(N)=Nc1cnccn1
inactive: [1] 13.7% | [2] 6.8% | [3] 2.5% | [4] 15.8% | [5] -10.5% | [6] 15.2%

C/C(=N/N(C)c1ccccc1)C(C)C
inactive: [1] 14.5% | [2] -6.75% | [3] 3.45% | [4] 1.6% | [5] 24.4% | [6] 10.7%

COc1ccc(C(C#N)NNC(=O)c2ccccc2O)cc1OC (stereo not drawn)
inactive: [1] 14.9% | [2] 0.85% | [3] 6.6% | [4] 4.2% | [5] 35.2% | [6] -18.9%

CC(C)C(=O)CC(c1ccc(Cl)cc1)N1N=C(C(C)C)CC1c1ccc(Cl)cc1 (stereo not drawn)
inactive: [1] 8.05% | [2] 15.2% | [3] 6.95% | [4] -27.4% | [5] 40% | [6] 14.4%

O=C(N[C@H](CO)[C@H](O)c1ccc([N+](=O)[O-])cc1)C(Cl)Cl
inactive: [1] 25.2% | [2] -4.05% | [3] 28.9% | [4] 9.55% | [5] 35.6% | [6] 10.7%

CCCCCCCOc1ccc(C2=C(c3ccccc3)C(=O)C(c3ccccc3)=C2c2ccccc2)cc1
inactive: [1] 22.4% | [2] 3.3% | [3] 8.3% | [4] 15.9% | [5] 3.95% | [6] 2.4%

CC(C)NC(=O)OCc1c(COC(=O)NC(C)C)c(-c2ccc(Cl)c(Cl)c2)n2c1C[C@@H](O)C2
inactive: [1] 17.3% | [2] 20% | [3] 21.5% | [4] 38.4% | [5] 11.5% | [6] -44.4%

CC1OC(OC2C(OC(=O)[C@@H]3CC(C)(C)C[C@@H]4C5=CC[C@@H]6[C@@]7(C)C[C@H](O)[C@H](OC8OC(CO)C(O)C(O)C8O)[C@@](C)(CO)C7[C@H](O)C[C@@]6(C)[C@]5(C)C[C@@H](O)[C@H]43)OCC(O)C2O)C(O)C(O)C1O (stereo partly drawn)
inactive: [1] -23.9% | [2] -21.6% | [3] -9.35% | [4] 13.2% | [5] 1% | [6] -49.7%

Cc1ccc(C(=O)C(O)c2ccc(C)cc2)cc1 (stereo not drawn)
inactive: [1] 35.6% | [2] -34.6% | [3] 4.95% | [4] -24.1% | [5] 0.55% | [6] -7.05%

CCOC(=O)C(NC(=O)NC(C(=O)OCC)C(=O)OCC)C(=O)OCC
inactive: [1] -16.7% | [2] -20.6% | [3] -6.55% | [4] -4.05% | [5] -7.7% | [6] -17.6%

c1ccc2oc(-c3ccc4c(c3)OCO4)nc2c1
inactive: [1] 14.8% | [2] 42.8% | [3] 11.6% | [4] 4.5% | [5] -2.75% | [6] -0.2%

CCCCN(CCCC)S(=O)(=O)c1ccc(OCCOc2ccc(S(=O)(=O)N(CCCC)CCCC)cc2)cc1
inactive: [1] 10.7% | [2] -1.4% | [3] 15.2% | [4] -12.4% | [5] -5.1% | [6] 7.75%

COC1OC2COC(c3ccccc3)OC2C(OC(C)=O)C1OS(=O)(=O)c1ccc(C)cc1 (stereo not drawn)
inactive: [1] -2.7% | [2] 14.1% | [3] -5.35% | [4] 3.35% | [5] -4.65% | [6] 28.8%

CCCCCOc1ccc(C2=C(c3ccccc3)C(=O)C(c3ccccc3)=C2c2ccccc2)cc1
inactive: [1] 40.4% | [2] 12.3% | [3] 33.5% | [4] 26.9% | [5] -3.15% | [6] 23.4%

C=CCc1c(Cl)nc(Cl)nc1Cl
inactive: [1] -14.8% | [2] 22.6% | [3] 10.3% | [4] -69.2% | [5] 7.1% | [6] -23.6%

Cc1ccc(C(=O)/C=C\c2ccc(Cl)c(Cl)c2)cc1
inactive: [1] -14.9% | [2] -5.8% | [3] 23.3% | [4] -5.5% | [5] 35.7% | [6] 5.6%

COc1ccc(C(c2c(O)c3ccccc3n(C)c2=O)c2c(O)c3ccccc3n(C)c2=O)cc1
inactive: [1] -39% | [2] -19.3% | [3] -25.9% | [4] -33.5% | [5] 1.1% | [6] -35.1%

CSc1ccc(C(N)=O)cn1
inactive: [1] -1.2% | [2] -12.2% | [3] -7.05% | [4] -36% | [5] -22.1% | [6] 1.15%

OC(c1ccncc1)(c1ccc(Cl)cc1)c1cccs1 (stereo not drawn)
inactive: [1] 6.35% | [2] 11.2% | [3] 6.95% | [4] -5.2% | [5] 21.4% | [6] 7.7%

C=CCOc1ccc(C2C(C(=O)OCC)C(=O)CC(C)(O)C2C(=O)OCC)cc1OC (stereo not drawn)
inactive: [1] -6.25% | [2] -11.3% | [3] -7.15% | [4] -24% | [5] 1.35% | [6] -7.45%

NC(Cc1ccccc1)C(=O)Nc1ccccc1 (stereo not drawn)
inactive: [1] 18.3% | [2] -16% | [3] -7.3% | [4] 13.3% | [5] -22.1% | [6] 10.5%

CN=C(c1ccccc1)N(O)c1ccccc1
inactive: [1] -16.1% | [2] -1.15% | [3] -8.15% | [4] -10.1% | [5] -1.65% | [6] 6.2%

Cc1cc(C)cc(NC(N)=S)c1
inactive: [1] 11.8% | [2] -0.25% | [3] 6.9% | [4] -5.3% | [5] 10.6% | [6] 11.7%

Cc1ccc([N+](=O)[O-])cc1NC(=O)Nc1cccc(Cl)c1Cl
inactive: [1] 3.55% | [2] 2.95% | [3] 9.8% | [4] 9% | [5] 18.1% | [6] 11.1%

CCCc1[nH]n(-c2ccccc2)c(=O)c1N=Nc1ccc(Cl)cc1
inactive: [1] -4.25% | [2] -6.65% | [3] -9.95% | [4] -5.1% | [5] -7.6% | [6] -0.8%

CCCCCC/C(CC(=O)CCC(=O)NCCc1ccccc1)=N\NC(=O)c1ccc2ccccc2c1O
inactive: [1] 25% | [2] 20.2% | [3] 32.6% | [4] -49.2% | [5] 2.5% | [6] 45.5%

CC(=O)C(C)C(C)=O
inactive: [1] -2.95% | [2] 0.7% | [3] 1.4% | [4] -21.6% | [5] 22.6% | [6] -0.85%

O=C(O)C1SCCS1
inactive: [1] 15.4% | [2] 14.7% | [3] 19.1% | [4] 21.8% | [5] 22.1% | [6] 12.8%

COc1ccc(-c2c(C(C)=O)c(C)n(C3OC(CO)C(O)C(O)C3O)c(=S)c2C#N)cc1 (stereo not drawn)
inactive: [1] 15.9% | [2] 34.2% | [3] 31.8% | [4] 34% | [5] 26.2% | [6] 49%

C=C1CC2(C)C(=O)CCCC2OC1=O (stereo not drawn)
inactive: [1] 4.05% | [2] -0.85% | [3] 10.1% | [4] -14.9% | [5] 4.8% | [6] 4%

CCCCc1ccc(N=Nc2ccccc2)cc1
inactive: [1] -9.35% | [2] -17.5% | [3] -15.6% | [4] -59% | [5] -6.05% | [6] -32.2%
